Some test systems named below: HCT-15 colon; HT29 colon; SNB-75 CNS; SNB-19 CNS; U251 CNS; SK-MEL-5 melanoma; UACC-62 melanoma; LOX IMVI melanoma; SK-MEL-28 melanoma; PC-3 prostate.
Holding throughout (assay): NCI-60 one-dose screen, 48 h (100 = growth as untreated, 0 = no growth, -100 = all killed)
What all share (settings): 10 µM unless noted

About 83,000 compounds went through this panel and 20% of them were active in at least one assay; those are over-represented in the sample as a whole.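 Treatment: one concentration, 48 hours, 96-well format. Scoring: percent growth, with anything below 10 considered active.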 A number with no mark means an inactive call. Activity calls are given as the source filed them.

In the case of `CCOc1nc(-c2ccccc2)cc2c(O)c(C(=O)N/N=C/c3ccc(O)cc3O)[nH]c(=O)c12`, the growth in the assay with HCT-15 colon was 23.9%; in the assay on HT29 colon, 48.3%; in the assay on SNB-75 CNS, 59.6%; in the assay on SNB-19 CNS it was 43.2%; in the assay with U251 CNS, 21.2%; in the assay on SK-MEL-5 melanoma it was 21.9%. Further, the growth in the assay with UACC-62 melanoma is 9.73% (active); in the assay with LOX IMVI melanoma it was -0.51% (active); in the assay with SK-MEL-28 melanoma, 60%.

For `O=C(COc1ccc(/C=C2\CSc3ccccc3C2=O)cc1)Nc1nccs1`, the growth is 84.6% in the assay on HCT-15 colon; 74.7% in the assay with HT29 colon; 87.8% in the assay on SNB-75 CNS; 82.1% with SNB-19 CNS; 83% in the assay with U251 CNS; 142% in the assay with SK-MEL-5 melanoma. Further, the growth with UACC-62 melanoma is 85.5%; with LOX IMVI melanoma it was -28.3% (active); with SK-MEL-28 melanoma, 124%.

Take `O=c1c(F)cn(Cc2ccccc2CCl)c(=O)n1Cc1ccccc1CCl`: the growth in the assay with HCT-15 colon is -57.6% (active); with HT29 colon, -83.7% (active); with SNB-75 CNS it was -5.72% (active); in the assay on SNB-19 CNS, -23% (active); in the assay on U251 CNS it was -71.6% (active); in the assay with SK-MEL-5 melanoma, -100% (active). Also, the growth in the assay with UACC-62 melanoma was -82.6% (active); with LOX IMVI melanoma it was -81.7% (active); in the assay with SK-MEL-28 melanoma, -65% (active).

Turning to `C#CCOc1ccc2ncnc(Nc3cccc(CNC(=O)C=C)c3)c2c1`, the growth in the assay with HCT-15 colon is 104% [8.25 µM]; in the assay on HT29 colon, 108% [8.25 µM]; with SNB-75 CNS, 88.6% [8.25 µM]; in the assay on SNB-19 CNS, 98.1% [8.25 µM]; in the assay with U251 CNS it was 94.6% [8.25 µM]; in the assay on SK-MEL-5 melanoma it was 96% [8.25 µM]. For the same compound, the figures for the growth in the assay with UACC-62 melanoma, in the assay with LOX IMVI melanoma and in the assay with SK-MEL-28 melanoma were 99.6% [8.25 µM], 97.3% [8.25 µM] and 97.5% [8.25 µM], respectively.

`COC(=O)c1ccc(NC(=O)c2ccc(-c3cccc([N+](=O)[O-])c3)o2)cc1`: the growth with HCT-15 colon was 101%; in the assay on HT29 colon it was 103%; with SNB-75 CNS, 82.4%; in the assay with SNB-19 CNS, 94.4%; in the assay on U251 CNS, 100%; in the assay on SK-MEL-5 melanoma, 97.8%. Besides, the results for the growth in the assay with UACC-62 melanoma, with LOX IMVI melanoma and in the assay on SK-MEL-28 melanoma were 95.5%, 96.1% and 100%, respectively.

In the case of `O=C(Nc1ccccc1Cl)c1ccc(NC2=C(Cl)C(=O)N(C3CCCCC3)C2=O)cc1`, the growth in the assay on HCT-15 colon was 46.5% [30 µM]; in the assay with HT29 colon it was 37.4% [30 µM]; in the assay with SNB-75 CNS, 38.8% [30 µM]; with SNB-19 CNS, 62.1% [30 µM]; in the assay with U251 CNS, 34.1% [30 µM]; with SK-MEL-5 melanoma, 54.4% [30 µM]. Also, the growth in the assay with UACC-62 melanoma is 66.2% [30 µM]; in the assay with LOX IMVI melanoma, 23.7% [30 µM]; with SK-MEL-28 melanoma, 56.1% [30 µM].

Consider `Cc1cc(C)nc(SC2=C(Nc3cccc(Cl)c3C)C(=O)N(Cc3ccccc3)C2=O)n1`, for which the growth was 51.6% [30 µM] in the assay with HCT-15 colon; 30.2% [30 µM] with HT29 colon; 50.5% [30 µM] in the assay on SNB-75 CNS; 71.9% [30 µM] in the assay on SNB-19 CNS; 49.4% [30 µM] in the assay on U251 CNS; 64.3% [30 µM] with SK-MEL-5 melanoma. Also, the growth in the assay with UACC-62 melanoma is 56.2% [30 µM]; with LOX IMVI melanoma, 59% [30 µM]; with SK-MEL-28 melanoma it was 85.1% [30 µM].

For `CN1CCN(c2ccc(Nc3c4ccccc4nc4ccccc34)cc2)CC1`, the growth is 99.3% with HCT-15 colon; 103% in the assay on HT29 colon; 96.8% in the assay with SNB-75 CNS; 107% in the assay with SNB-19 CNS; 99.8% in the assay with U251 CNS; 102% in the assay on SK-MEL-5 melanoma. Besides, the values for the growth in the assay on UACC-62 melanoma, in the assay with LOX IMVI melanoma and in the assay with SK-MEL-28 melanoma were 109%, 105% and 109%, respectively.

Turning to `CC(O)CN1CC(O)=C(c2nc3ccccc3s2)C1=N` (centres undefined), the growth with HCT-15 colon is 158%; with HT29 colon it was 104%; in the assay on SNB-75 CNS, 99.3%; with SNB-19 CNS, 96.5%; in the assay with U251 CNS, 157%; in the assay with SK-MEL-5 melanoma, 105%. The growth was 102% in the assay on UACC-62 melanoma, 211% with LOX IMVI melanoma and 131% in the assay on SK-MEL-28 melanoma.

In the case of `COc1cc(-c2nn(C)nc2-c2cc3ccccc3s2)cc(OC)c1OC`, the growth with HCT-15 colon was 16.9%; in the assay with HT29 colon it was -1.21% (active); in the assay on SNB-75 CNS, 48.1%; in the assay with SNB-19 CNS, 26.7%; in the assay on U251 CNS it was 20.9%; in the assay on PC-3 prostate, 21.9%. In addition, the growth in the assay on LOX IMVI melanoma was 38.3%; in the assay with SK-MEL-28 melanoma it was 57.6%.

Turning to `O=C1c2ccccc2C(=O)c2c1ccc1[nH]c(-c3cccs3)nc21`, the growth was 89.8% with HCT-15 colon; 107% in the assay on HT29 colon; 98.9% in the assay on SNB-75 CNS; 100% with SNB-19 CNS; 72.7% in the assay on U251 CNS; 85% in the assay on SK-MEL-5 melanoma. Also, the values for the growth in the assay on UACC-62 melanoma, in the assay with LOX IMVI melanoma and in the assay on SK-MEL-28 melanoma were 85.5%, 79.2% and 127%, respectively.

In the case of `COc1ccc(-n2nc(C)c3c(Nc4ccc(NC(=O)Nc5cc(C(F)(F)F)ccc5F)cc4)ncnc32)cc1`, the growth in the assay with HCT-15 colon is 8.66% (active); with HT29 colon, 1.92% (active); in the assay with SNB-75 CNS, 25.8%; in the assay with SNB-19 CNS, 34.8%; with U251 CNS, 12.9%; in the assay with SK-MEL-5 melanoma it was 46%. Besides, the growth in the assay with UACC-62 melanoma was 19.6%; in the assay on LOX IMVI melanoma, -90.5% (active); in the assay on SK-MEL-28 melanoma it was 48.6%.

Turning to `Brc1ccc(-c2csc(Nc3ccccn3)n2)cc1`, the growth is 138% in the assay on HCT-15 colon; 97.8% in the assay on HT29 colon; 93.4% in the assay with SNB-75 CNS; 99.4% in the assay on SNB-19 CNS; 166% in the assay on U251 CNS; 75.5% with SK-MEL-5 melanoma. The values for the growth in the assay with UACC-62 melanoma, in the assay on LOX IMVI melanoma and in the assay on SK-MEL-28 melanoma were 75.5%, 214% and 149%, respectively.

Regarding `COc1cc(-c2nc3cc(Cl)c(Cl)cc3[nH]2)ccc1OCC(=O)N=Nc1c(O)[nH]c2ccccc12`, the growth in the assay on HCT-15 colon was 64.4%; in the assay with HT29 colon, -23.1% (active); in the assay on SNB-75 CNS it was -90% (active); with SNB-19 CNS, 0.731% (active); in the assay with U251 CNS it was -92% (active); in the assay with PC-3 prostate it was -59.3% (active). Moreover, the growth in the assay with LOX IMVI melanoma was -100% (active); in the assay on SK-MEL-28 melanoma it was -93.4% (active).

These data come from PubChem BioAssay (NCI).
